# Results reported in PubChem BioAssay AID1558 (National Center for Advancing Translational Sciences (NCATS), 2009).
# Results filed as inconclusive are left out. Active and inactive are the calls of the source. Calls come from the whole dose curve; as a rule, active = well fitted inhibition curve with a large enough effect; inconclusive = small, poorly fitted or top-dose-only effect; inactive = flat fitted curve, though single readings scatter.
# Molecular target: Microtubule-associated protein tau (Homo sapiens) (UniProt P10636)
# Sequence (P10636 561-689 P618L limits assumed): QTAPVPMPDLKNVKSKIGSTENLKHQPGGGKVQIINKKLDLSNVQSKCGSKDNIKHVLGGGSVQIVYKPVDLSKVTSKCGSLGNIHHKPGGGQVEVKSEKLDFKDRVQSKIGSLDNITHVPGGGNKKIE
# Assay: Confirmation Concentration-Response Assay for Inhibitors of Tau Fibril Formation, Thioflavin T Binding
# Settings: recombinant tau K18 P301L (four-repeat tau fragment) heparin fibrillization, ThT fluorescence
# Source text: NIH Molecular Libraries Probe Production Network [MLPCN] NIH Chemical Genomics Center [NCGC] MLPCN Grant: X01 MH083262-01 Assay Provider: Carlo Ballatore, University of Pennsylvania NCGC Assay Overview: The microtubule-associated protein tau is an abundant protein in the axons of neurons that stabilizes microtubules. With its ability to modulate microtubule dynamics, tau contributes directly or indirectly, to key structural and regulatory cellular functions. Particularly important is the influence tau exerts on axonal transport, which allows signaling molecules, trophic factors and other essential cellular constituents to travel along the axons. Under pathological conditions, tau becomes sequestered into insoluble aggregates called neurofibrillary tangles. […] This assay monitors tau fibrillization by Thioflavin T (ThT) fluorescence. […]
# For screening, 2 uL/well human K18 P301L (15 uM unlabeled and 0.24 uM Alexa 594-labeled tau, final concentrations) in reagent buffer (100 mM sodium acetate pH 7) was dispensed into black solid 1536-well plates (Grenier) using a solenoid-based dispenser. […] After a 1 hr ambient incubation, the plates were read by an Envision (Perkin Elmer) to monitor ThT fluorescence (450/8 nm excitation and 510/23 nm emission). […]
compound,measurement,value
CC(N)[C@H](O)c1ccc(O)c(O)c1 (stereo partly specified),Potency,7.94 µM (active)
